# Measured potencies and affinities stand elsewhere.
# Tests used:
# [1] = tested on: Staphylococcus aureus; conditions: Concentration 20 uM; ASSAY_TEST Inhibition of Bacterial Growth; detection method Absorption (OD600); MEDIA CAMHB; plate type 384well; NBS; CORNING #3640; time 18 hr
# [2] = tested on: Escherichia coli; conditions: Concentration 20 uM; ASSAY_TEST Inhibition of Bacterial Growth; detection method Absorption (OD600); MEDIA CAMHB; plate type 384well; NBS; CORNING #3640; time 18 hr
SMILES,Inhibition [1] [%],Inhibition [2] [%]
O=C(O)c1cccnc1 [NIACIN],1.53,-3.09
Oc1ccc(/C=C/c2cc(O)cc(O)c2)cc1 [RESVERATROL],19.49,1.45
C[C@@H]1O[C@@H](OC[C@H]2O[C@@H](Oc3c(-c4ccc(O)c(O)c4)oc4cc(O)cc(O)c4c3=O)[C@H](O)[C@@H](O)[C@@H]2O)[C@H](O)[C@H](O)[C@H]1O [RUTIN],17.86,2.05
CCCSc1ccc2[nH]c(NC(=O)OC)nc2c1 [ALBENDAZOLE],3.05,1.87
Cc1[nH]c(=O)c(C#N)cc1-c1ccncc1 [MILRINONE],14.68,-0.64
Cc1[nH]cnc1CN1CCc2c(c3ccccc3n2C)C1=O.Cl [ALOSETRON HYDROCHLORIDE],8.61,9.19
CCCc1nc2c(C)cc(-c3nc4ccccc4n3C)cc2n1Cc1ccc(-c2ccccc2C(=O)O)cc1,33.03,4.91
CCN(CC)CC1CCCCN1CC(=O)N1c2ccccc2C(=O)Nc2cccnc21 (configuration not stated) [OTENZEPAD],7.92,5.55
CC(C)[C@H]1CC[C@H](C(=O)N[C@H](Cc2ccccc2)C(=O)O)CC1 [NATEGLINIDE],10.43,6.41
CC12CC3CC(C)(C1)CC(N)(C3)C2.Cl [MEMANTINE HYDROCHLORIDE],17.71,5.88
CC1(C)O[C@@H]2C[C@H]3[C@@H]4C[C@H](F)C5=CC(=O)C=C[C@]5(C)[C@@]4(F)[C@@H](O)C[C@]3(C)[C@]2(C(=O)CO)O1 [FLUOCINOLONE ACETONIDE],-31.13,6.84
CS(=O)(=O)c1ccc(-c2cc(Br)sc2-c2ccc(F)cc2)cc1 [DUP-697],14.13,-0.37
Cl.O=C(NCC1CCCCN1)c1cc(OCC(F)(F)F)ccc1OCC(F)(F)F (configuration not stated),10.41,-6.42
CN1CCCC(n2nc(Cc3ccc(Cl)cc3)c3ccccc3c2=O)CC1.Cl (configuration not stated) [AZELASTINE HYDROCHLORIDE],-20.95,3.65
COC(=O)CCc1ccc(OCC(O)CNC(C)C)cc1.Cl (configuration not stated) [ESMOLOL HYDROCHLORIDE],16.29,-0.36
CNCCCCOc1ccccc1Cc1ccccc1.Cl,10.88,6.1
CC(=O)NS(=O)(=O)c1ccc(N)cc1 [SULFACETAMIDE],13.64,1.92
CSc1ccc2c(c1)N(CCC1CCCCN1C)c1ccccc1S2.Cl (configuration not stated) [THIORIDAZINE HYDROCHLORIDE],2.86,7.48
CC1(C)O[C@@H]2C[C@H]3[C@@H]4C[C@H](F)C5=CC(=O)C=C[C@]5(C)[C@H]4[C@@H](O)C[C@]3(C)[C@]2(C(=O)CO)O1 [FLUNISOLIDE],6.94,3.33
Br.CN(C)CCCC1(c2ccc(F)cc2)OCc2cc(C#N)ccc21 (configuration not stated) [CITALOPRAM HYDROBROMIDE],3.11,-2.5
CCCNCC(O)COc1ccccc1C(=O)CCc1ccccc1 (configuration not stated) [PROPAFENONE],9.33,8.72

SMILES,Inhibition [1] [%],Inhibition [2] [%]
O=C(NCCN1CCOCC1)c1ccc(Cl)cc1 [MOCLOBEMIDE],3.95,0.74
NNCCc1ccccc1.O=S(=O)(O)O [PHENELZINE SULFATE],-0.33,5.31
CC(Cc1ccccc1)(NC(=O)CN)c1ccccc1.Cl (configuration not stated) [REMACEMIDE HYDROCHLORIDE],12.25,-0.35
CC(C)(C)NC(=O)[C@H]1CC[C@H]2[C@@H]3CC[C@H]4NC(=O)C=C[C@]4(C)[C@H]3CC[C@]12C [FINASTERIDE],-0.3,-5.85
NC(=O)N1c2ccccc2CC(=O)c2ccccc21 [OXCARBAZEPINE],15.1,-1.4
NC(=O)N1c2ccccc2C=Cc2ccccc21 [CARBAMAZEPINE],10.71,-3.33
CCN(CC)CC(=O)Nc1c(C)cccc1C [LIDOCAINE],9.46,-3.44
CCc1nn(CCCN2CCN(c3cccc(Cl)c3)CC2)c(=O)n1CCOc1ccccc1.Cl [NEFAZODONE HYDROCHLORIDE],6.52,3.73
CCCCC[C@H](O)/C=C/[C@H]1[C@H](O)CC(=O)[C@@H]1CCCCCCC(=O)O [ALPROSTADIL],3.1,6.55
CC=CC(=O)N(CC)c1ccccc1C,8.78,0.72
CC(C)NCC(O)c1ccc(NS(C)(=O)=O)cc1.Cl (configuration not stated) [SOTALOL HYDROCHLORIDE],-25.28,5.97
N#Cc1ccc(C(c2ccc(C#N)cc2)n2cncn2)cc1 [LETROZOLE],12.65,-0.32
Cc1cccc(Nc2ccncc2S(=O)(=O)NC(=O)NC(C)C)c1 [TORSEMIDE],4.19,6.8
CNC(=C[N+](=O)[O-])NCCSCc1csc(CN(C)C)n1 [NIZATIDINE],11.02,4.27
C=CCc1ccc(O)c(-c2ccc(O)c(CC=C)c2)c1 [HONOKIOL],11.41,4.96
CCCc1c(OCCCCc2nnn[nH]2)ccc(C(C)=O)c1O [TOMELUKAST],5.76,7.84
Cc1ccc(Cl)c(Nc2ccccc2C(=O)[O-])c1Cl.O.[Na+] [MECLOFENAMATE SODIUM],27.36,2.5
CN(C)CCC[C@@]1(c2ccc(F)cc2)OCc2cc(C#N)ccc21.O=C(O)C(=O)O [ESCITALOPRAM OXALATE],8.47,3.57
COCCOC(=O)C1=C(C)NC(C)=C(C(=O)OC(C)C)C1c1cccc([N+](=O)[O-])c1 (configuration not stated) [NIMODIPINE],7.57,4.2
Br.Br.O=C1CC2(CCCC2)CC(=O)N1CCNCC1COc2ccccc2O1 (configuration not stated),17.36,6.1
CCCNC(=O)NS(=O)(=O)c1ccc(Cl)cc1 [CHLORPROPAMIDE],17.96,2.94

SMILES,Inhibition [1] [%],Inhibition [2] [%]
COc1ccc2cc(CCC(C)=O)ccc2c1 [NABUMETONE],14,3.66
COC(=O)C1=C(C)NC(C)=C(C(=O)OCCN(C)Cc2ccccc2)C1c1cccc([N+](=O)[O-])c1.Cl (configuration not stated) [NICARDIPINE HYDROCHLORIDE],-1.65,2.23
CC1(C)S[C@@H]2[C@H](NC(=O)[C@H](N)c3ccc(O)cc3)C(=O)N2[C@H]1C(=O)O [AMOXICILLIN],15.09,7.14
CCC[C@@H]1C[C@@H](C(=O)N[C@@H]([C@H]2O[C@H](SC)[C@H](O)[C@@H](O)[C@H]2O)[C@@H](C)O)N(C)C1.Cl.O [LINCOMYCIN HYDROCHLORIDE],20.41,6.86
CCCNC(C)C(=O)Nc1ccccc1C.Cl (configuration not stated) [PRILOCAINE HYDROCHLORIDE],16.77,4.99
N=c1cc(N2CCCCC2)nc(N)n1O,14.68,-3.43
COc1ccc(OC)c(C(O)CNC(=O)CN)c1.Cl (configuration not stated) [MIDODRINE HYDROCHLORIDE],15.42,4.77
CN[C@@H]1[C@H](O)[C@H](NC)[C@H]2O[C@@]3(O)C(=O)C[C@@H](C)O[C@H]3O[C@@H]2[C@H]1O.Cl.Cl.Cl.O.O.O,11.03,29.97
CC(=O)SCC(Cc1ccccc1)C(=O)NCC(=O)OCc1ccccc1 (configuration not stated) [RACECADOTRIL],11.13,-5.63
CCOc1cc(N)c(Cl)cc1C(=O)NCC1CN(Cc2ccc(F)cc2)CCO1.O=C(O)CC(O)(CC(=O)O)C(=O)O (configuration not stated) [MOSAPRIDE CITRATE],10.04,3.47
CC[C@]1(O)C[C@@H]2CN(CCc3c([nH]c4ccccc34)[C@@](C(=O)OC)(c3cc4c(cc3OC)N(C=O)[C@H]3[C@@](O)(C(=O)OC)[C@H](OC(C)=O)[C@]5(CC)C=CCN6CC[C@]43[C@@H]65)C2)C1.O=S(=O)(O)O,14.29,-3.68
CCCCc1nc(Cl)c(CO)n1Cc1ccc(-c2ccccc2-c2nnn[n-]2)cc1.[K+] [LOSARTAN POTASSIUM],-19.73,5.5
CCC(=O)O[C@]1(C(=O)SCF)[C@H](C)C[C@H]2[C@@H]3C[C@H](F)C4=CC(=O)C=C[C@]4(C)[C@@]3(F)[C@@H](O)C[C@@]21C [FLUTICASONE PROPIONATE],-21.58,6.95
NS(=O)(=O)c1cc2c(cc1Cl)NCNS2(=O)=O [HYDROCHLOROTHIAZIDE],6.38,-0.12
CC(C(=O)[O-])c1ccc(CC2CCCC2=O)cc1.[Na+] (configuration not stated) [LOXOPROFEN SODIUM],9.06,-0.84
NS(=O)(=O)c1cc2c(cc1C(F)(F)F)NCNS2(=O)=O [HYDROFLUMETHIAZIDE],14.86,7.25
CCN(CC)CCOC(=O)c1ccc(N)cc1.Cl [PROCAINE HYDROCHLORIDE],7.14,4.36
CCN1CCC[C@H]1CNC(=O)c1cc(S(N)(=O)=O)ccc1OC [LEVOSULPIRIDE],7.78,3.44
Cl.O=C(O)/C=C/c1ccc(Cn2ccnc2)cc1,-2.16,6.89

# From ChEMBL document CHEMBL4513141, “CO-ADD screening of NIH (USA) - Clinical Collection” (2021)
